Records with an inconclusive call do not appear. Where a call stands in place of a potency, no number is given. Active and inactive are the calls of the source. The call rests on the fitted dose curve; in most records, active means well fitted activation curve with a large enough effect in the signal ratio in the repeat runs, with a control signal flat (not every such curve was filed as active); inconclusive means weak or mixed curves; inactive means flat fitted curve, though single readings scatter; the % refers to the signal ratio.

A short description of this experiment: qHTS assay for small molecule activators of the heat shock response signaling pathway (AID 743210). The following applies: HeLa HSE-bla reporter, beta-lactamase ratio, 5 h; series mostly up to 62.6 µM. From the text: U.S. Tox21 Program National Center for Advancing Translational Sciences [NCATS] NIH Chemical Genomics Center [NCGC] U.S. Environmental Protection Agency [EPA] National Institutes of Environmental Health Sciences [NIEHS] National Toxicology Program [NTP] U.S. Food and Drug Administration [FDA] Tox21 Assay Overview: Various chemicals, environmental and physiological stress conditions may lead to the activation of heat shock response/ unfolded protein response (HSR/UPR). There are three heat shock transcription factors (HSFs) (HSF-1, -2, and -4) mediating transcriptional regulation of the human HSR. To identify the compounds that activate HSR signaling, HSE-bla HeLa cell line (Invitrogen, Carlsbad, CA, USA) containing a beta-lactamase reporter gene under the control of the heat shock response elements was used to screen the Tox21 10K compound library.
Tox21 Assay Protocol Summary: The CellSensor HSE-bla HeLa cells (Invitrogen, Carlsbad, CA, USA) were dispensed at 1500 cells/6uL/well into 1536-well black wall/clear bottom plates using a Multidrop combi (Thermo Fisher Scientific, Waltham, MA) dispenser. After the assay plates were incubated at 37 C and 5% CO2 overnight, 23 nL of compounds dissolved in DMSO, positive controls or DMSO only was transferred to the assay plate by a Pintool station (Kalypsys, San Diego, CA). The plates were incubated at 37 C for 5 h. After 1 uL of LiveBLAzerTM B/G FRET substrate was added using a Flying Reagent Dispenser (Beckman Coulter, Indianapolis, IN, USA), the plates were incubated at room temperature for 2.5 h, and fluorescence intensity was measured by an Envision plate reader (PerkinElmer, Shelton, CT).
With `CCc1ccc(C)cc1`, the Potency entry is “inactive”. In the case of `CCCCCCCC/C=C/C(=O)O`, the Potency result is “inactive”.

Take `CCCCCCOC(=O)CCCCC`: the Potency result is “inactive”. As for `COc1cc(C(C)=O)ccc1OCCCN1CCC(c2noc3cc(F)ccc23)CC1`, the Potency result was “inactive”. Take `C/C(C=O)=C\c1ccccc1`: the Potency result was “inactive”. For `CC(=O)Oc1cccc(O)c1`, the Potency result is “inactive”. For `CCCCC[C@H](O)/C=C/[C@H]1[C@H](O)CC(=O)[C@@H]1C/C=C\CCCC(=O)O`, the Potency result was “inactive”.

With `Cc1ccc2c(c1[N+](=O)[O-])C(=O)c1ccccc1C2=O`, the Potency entry is “inactive”.

For the molecule `c1ccc(CNc2ncnc3c2ncn3C2CCCCO2)cc1` (stereo not given), the Potency entry is “inactive”. As to `CCN(CC)C(=O)N1CCN(C)CC1`, the Potency result is “inactive”. Consider `CC(C)(C(=O)c1cccnc1)c1cccnc1`, for which the Potency result was “inactive”. Consider `CCCCCC`, for which the Potency entry is “inactive”. With `NC(=O)c1ccccc1[N+](=O)[O-]`, the Potency entry was “inactive”. Next, `O=C(O)CNC(=O)c1ccccc1I`: “inactive”; `Nc1ccc(NC(=O)c2ccc(N)cc2)cc1`: “inactive”.

As to `CCCCC(CC)COS(=O)(=O)O` (stereo not given), the Potency result is “inactive”. Next, `CCN(CC)CCOC(=O)C(c1ccccc1)c1ccccc1`: “inactive”; `CCOCCC(=O)OCC`: “inactive”.

For `CCC(C)(C)C(=O)O`, the Potency result was “inactive”. For the molecule `COc1cc(S(=O)(=O)Nc2ccccc2)c(OC)cc1N`, the Potency entry is “inactive”. For `O=C(NS(=O)(=O)/C=C/c1ccccc1)c1ccc(F)cc1Cl`, the Potency entry is “inactive”. As to `CC[C@@H](CO)NCCN[C@@H](CC)CO`, the Potency result was “inactive”. Consider `O=C1CC[C@@H](C(=O)O)N1`, for which the Potency result is “inactive”. Consider `CCCCCCC(CO)CCCC` (stereo not given), for which the Potency result is “inactive”.

Turning to `COC(CC(C)CCCC(C)(C)O)OC` (stereo not given), the Potency result was “inactive”. In the case of `NC(=O)CCCCC(N)=O`, the Potency result is “inactive”.

Turning to `O=C1c2ccccc2C(=O)c2c(O)ccc(O)c21`, the Potency entry is “inactive”. With `Cc1cc(CCCOc2c(C)cc(-c3noc(C(F)(F)F)n3)cc2C)on1`, the Potency entry is “inactive”. Next, `CC(C)COC(=O)c1ccc(O)cc1`: “inactive”; `CC12CC3CC(C)(C1)CC(N)(C3)C2`: “inactive”; `Cc1ccc(S(=O)(=O)NC(=O)NC2CCCCC2)cc1`: “inactive”.

Consider `O=C(O)CN1C(=O)c2cccc3cccc(c23)C1=O`, for which the Potency entry was “inactive”.

Regarding `CC(C)N(C)C`, the Potency result is “inactive”. Next, `Cc1c(C2(c3cc(Br)c(O)c(Br)c3C)OS(=O)(=O)c3ccccc32)cc(Br)c(O)c1Br`: “inactive”; `CC(=O)OC(C)C[N+](C)(C)C` (stereo not given): “inactive”; `COc1cc(NC(C)CCCN)c2ncccc2c1` (stereo not given): “inactive”.

For the molecule `CSSc1ccoc1C`, the Potency entry is “inactive”. As to `CCN(CC)c1ccc(C(=C2C=CC(=[N+](CC)CC)C=C2)c2ccc(S(=O)(=O)O)cc2S(=O)(=O)[O-])cc1`, the Potency result is “inactive”.

In the case of `O=C(Nc1ccc(C(=O)O)c(O)c1)c1ccccc1`, the Potency entry was “inactive”. As for `Cc1ccccc1S(N)(=O)=O`, the Potency result was “inactive”.

For the origin of these results see PubChem BioAssay (Tox21).
